TGFb inhibitor = qHTS for Inhibitors of TGF-b; Potency, µM (titrated, usually from 46.1 µM), actives largely listed as inhibitors; HepG2 CAGA-GFP TGF-b/SMAD3 reporter, GFP fluorescence, 18 h; TGF-beta stimulated, 500 pg/mL final; 1.2% of 410,000 active; further: nearly all actives have a fitted effect of over 65% in size
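Cell-based qHTS in HEPG2 carrying a CAGA-GFP Smad reporter; compounds added before 500 pg/mL final TGF-beta, 18 h incubation at 37 degrees C, GFP fluorescence quantified per cell by imaging cytometry.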
RORg inh = qHTS for inhibitors of ROR gamma transcriptional activity | AID 2551, 2010 | Drosophila S2 Gal4-RORgamma UAS-luciferase reporter, 20 h | 5.4% of 310,000 active | Nuclear receptor ROR-gamma (Mus musculus), P51450 | Potency, µM (titrated, usually from 53.6 µM), hits mostly inhibitors; further: nearly all actives have a fitted effect of over 60% in size
Target sequence (P51450 whole entry, looked up, the tested form may be a part): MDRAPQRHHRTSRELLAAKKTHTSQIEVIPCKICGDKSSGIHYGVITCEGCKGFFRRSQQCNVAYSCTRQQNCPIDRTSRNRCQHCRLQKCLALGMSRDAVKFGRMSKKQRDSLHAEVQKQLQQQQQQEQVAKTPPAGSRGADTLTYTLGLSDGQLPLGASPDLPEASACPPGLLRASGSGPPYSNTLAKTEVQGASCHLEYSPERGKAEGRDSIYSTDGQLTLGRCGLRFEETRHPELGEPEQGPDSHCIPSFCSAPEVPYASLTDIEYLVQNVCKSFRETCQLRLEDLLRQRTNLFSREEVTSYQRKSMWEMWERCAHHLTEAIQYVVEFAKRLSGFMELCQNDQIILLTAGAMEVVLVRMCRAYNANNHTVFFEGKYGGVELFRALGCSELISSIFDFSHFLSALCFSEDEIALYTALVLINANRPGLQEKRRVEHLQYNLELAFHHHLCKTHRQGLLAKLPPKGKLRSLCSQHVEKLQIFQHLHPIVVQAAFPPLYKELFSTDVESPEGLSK
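Stably transfected Drosophila Schneider cells are the test system, with ROR gamma fused to Gal4 and luciferase under UAS control; luminescence is read after 20 hr of 700 uM copper sulfate induction at ambient temperature.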
HepG2 viability = qHTS for Inhibitors of TGF-b: Cytotox Counterscreen; HepG2 CAGA-GFP viability, ATP luminescence, 18 h; Potency, µM (highest dose often 46.1 µM), actives largely listed as cytotoxic; 0.76% of 410,000 active
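CellTiter-Glo luminescence gave cytotoxicity after 18 hours at 37 degrees C. The cells were HepG2 CAGA-GFP in 1% FBS DMEM, stimulated with 500 pg/mL TGF-beta after compound addition. %Activity was normalised to no-cell wells (complete cell-killing) and DMSO (no toxicity), and curves were fitted and classified.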
ATXN2 expr inh = Primary qHTS for Inhibitors of ATXN expression | HEK-293 ATXN2-luciferase reporter, luminescence, 24 h | Potency, µM (series often up to 57 µM), hits mostly inhibitors | 0.72% of 360,000 active | AID 1745845, 2022; further: nearly all actives have a fitted effect of over 55% in size
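qHTS (up to 57 uM final) was run with 24 h compound exposure of reporter cells at 37 °C. Each well was multiplexed: SteadyGlo luminescence measured ATXN2-luciferase expression after a fluorogenic Gly-Phe-AFC viability readout (25 uM final).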
S2 tox = Viability Counterscreen for Primary qHTS for Inhibitors of ATXN expression | Potency, µM (highest dose often 56.7 µM), actives largely listed as cytotoxic | S2 cells (HEK-293 line with an ATXN2-luciferase reporter) viability, CellTiter-Fluor protease fluorescence, 24 h | AID 651635, 2014 | 0.49% of 400,000 active; further: nearly all actives have a fitted effect of over 40% in size
Gal4-VP16 FLuc = VP16 counterscreen qHTS for inhibitors of ROR gamma transcriptional activity; Drosophila S2 Gal4-VP16 UAS-luciferase, luminescence, 20 h; Potency, µM (top dose mostly 53.6 µM), usual class: inhibitors; 3.5% of 310,000 active; AID 2546, 2010;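 further: Gal4-VP16 expression switched on by copper sulfate through the metallothionein promoter; nearly all actives have a fitted effect of over 50% in size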
Large screens that a line does not name were inactive; ! = repeats disagree. In the library only some 6.3% were active in any assay of this set; here they are far more common. The call rests on the fitted dose curve; in most records, active means well fitted curve in the direction sought with a large enough effect; inconclusive means small, poorly fitted or top-dose-only effect, or another doubt; inactive means no such curve, though single readings can be large; an effect the other way counts as inactive or inconclusive.

Cc1cccc(-n2c3nc(=O)n(C)c(=O)c-3cc3c(C)nn(-c4ccccc4)c32)c1C	none (no result: RORg inh, Gal4-VP16 FLuc)
CCC(C)c1ccccc1NC(=O)c1cccnc1 (stereo not drawn)	RORg inh 11µM, S2 tox inconclusive
Cc1cc(N(C)C)c(C)cc1/C=C/c1ccnc2ccccc12	none (no result: RORg inh, ATXN2 expr inh, S2 tox, Gal4-VP16 FLuc)
C=Cc1cccc(C)c1	none (no result: TGFb inhibitor, HepG2 viability, ATXN2 expr inh, S2 tox)
COc1cccc(Nc2nc(C(N)CO)cs2)n1 (stereo not drawn)	none (no result: RORg inh, Gal4-VP16 FLuc)
COc1cccc(C(=O)NCC(=O)OCC(=O)Nc2ncc(Cl)cc2Cl)c1	HepG2 viability 10µM
O=C(Nc1cccc(C(=O)O)c1)Nc1ccc2c(c1)OCO2	RORg inh 10µM, ATXN2 expr inh 5.01µM, Gal4-VP16 FLuc 11.2µM
O=C(NC(=S)Nc1ccccc1O)c1ccc(Cl)cc1Cl	TGFb inhibitor inconclusive, RORg inh 2.51µM, Gal4-VP16 FLuc 7.08µM
CC(C)c1cc(C(=O)N2Cc3ccc(CN4CCN(C)CC4)cc3C2)c(O)cc1O	ATXN2 expr inh 0.22µM (no result: TGFb inhibitor, RORg inh, HepG2 viability, S2 tox, Gal4-VP16 FLuc)
FC(F)Oc1ccc(/C=N/NC(=S)Nc2cc(C(F)(F)F)ccc2Cl)cc1	RORg inh 1.3µM, ATXN2 expr inh inconclusive, Gal4-VP16 FLuc 5.6µM (no result: S2 tox)
O=C(Nc1nnc(-c2ccco2)o1)c1ccc(N2C(=O)CCC2=O)cc1	TGFb inhibitor inconclusive, RORg inh 11µM, Gal4-VP16 FLuc inconclusive
Cc1nc(N/N=C/c2ccccn2)sc1C	TGFb inhibitor inconclusive, RORg inh 0.11µM, S2 tox inconclusive, Gal4-VP16 FLuc 0.5µM
Cc1ccc(C(=O)Nc2nnc(S(=O)(=O)N3c4ccccc4CC3C)s2)cc1 (stereo not drawn)	none (no result: RORg inh, Gal4-VP16 FLuc)
O=C(NCC1Cc2cc(-c3cncnc3)cc(Cl)c2O1)c1cccc(Cn2cccn2)c1 (stereo not drawn)	none (no result: TGFb inhibitor, RORg inh, HepG2 viability, ATXN2 expr inh, Gal4-VP16 FLuc)
O=C(NCC1CC1)Nc1cccc(Cl)c1	none
COc1ccccc1-c1nc(NCc2ccccc2)c2ccccc2n1	RORg inh 35µM, Gal4-VP16 FLuc inconclusive (no result: TGFb inhibitor, HepG2 viability, ATXN2 expr inh, S2 tox)
O=C(NC1=NCCS1)c1sc2cc(Cl)cc(Cl)c2c1Cl	RORg inh 6.3µM, Gal4-VP16 FLuc inconclusive
COc1ccc(CN2C(=O)C(CC(=O)NCc3ccco3)CC(C(=O)N(C(C)C)C(C)C)=C2C)cc1 (stereo not drawn)	none (no result: RORg inh, Gal4-VP16 FLuc)
COc1ccc(C2=NNC(c3cc(Cl)cc4c3OCOC4)C2)c(O)c1 (stereo not drawn)	none (no result: TGFb inhibitor, HepG2 viability, ATXN2 expr inh, S2 tox)
COc1ccc(-c2nn(-c3ccccc3)cc2/C=N/n2cnnc2)cc1OC	S2 tox inconclusive
C/C(=N\NC(=O)c1c[nH]c2ccccc12)c1ccccn1	RORg inh 3.55µM, ATXN2 expr inh inconclusive, Gal4-VP16 FLuc inconclusive (no result: S2 tox)
Nc1nc(=S)[nH]c2c1C1(CCCCC1)Cc1ccccc1-2	RORg inh 2.24µM, Gal4-VP16 FLuc 3.98µM
N#CC1=C(Nc2ccccc2Cl)SC(c2ccccc2O)NC1=O (stereo not drawn)	RORg inh 12.6µM, Gal4-VP16 FLuc inconclusive (no result: ATXN2 expr inh)
COc1ccc(C(=O)/C=C/Nc2ccccn2)c(OC)c1	S2 tox inconclusive
CCc1ccccc1NC(=O)NC(CC)Cn1nnc2ccccc2c1=O (stereo not drawn)	none (no result: RORg inh, ATXN2 expr inh, S2 tox, Gal4-VP16 FLuc)
CCCCCC(C)NC(=O)CN1C(=O)NC(C)(c2ccc3ccccc3c2)C1=O (stereo not drawn)	TGFb inhibitor inconclusive, RORg inh 5µM, Gal4-VP16 FLuc 13µM
O=S(=O)(c1ccc(C(F)(F)F)cc1)N1CCN(c2nc(-c3ccccc3)nc3ccccc23)CC1	none (no result: RORg inh, ATXN2 expr inh, S2 tox, Gal4-VP16 FLuc)

Source: PubChem
